Test results published in article PMC9838217, “Structure of SALL4 zinc finger domain reveals link between AT-rich DNA binding and Okihiro syndrome”.
Substitutions are numbered along the chain they refer to.

How the values were obtained:
Test in all cases: HT-SELEX; high values mean tight binding
Settings in all cases: protein: recombinant; vector His6-GST; dsDNA, one strand shown
SALL4 ZFC4 WT (HT-SELEX) = target: T1, SALL4 ZFC4 WT (HT-SELEX) (Mus musculus, UniProt Q8BX22 870-940)
T1 sequence: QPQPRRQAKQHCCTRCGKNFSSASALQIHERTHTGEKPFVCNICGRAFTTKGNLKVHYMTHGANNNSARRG
In short: (§1)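 Purified recombinant mouse SALL4 zinc finger cluster 4 (residues 870–940, 1 µg) was incubated with library DNA (1.5 µg first cycle, 200 ng later) in 100 µl buffer (10 mM Tris–HCl pH 7.5, 50 mM NaCl, poly(dI-dC), DTT) for 10 min at room temperature. Ni2+ bead-captured complexes were washed, PCR-amplified and reselected for up to 6 cycles, in triplicate, then MiSeq-sequenced and scanned for 6-mers. Binding signal is each canonical k-mer's read fraction as fold change versus the initial random library.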

[1] = target: T2, SALL4 ZFC4 R900W (HT-SELEX) (Mus musculus, UniProt Q8BX22 870-940, R900W)
T2 sequence: T1 sequence with R31W
In short: as §1

[2] = target: T3, SALL4 ZFC4 G921D (HT-SELEX) (Mus musculus, UniProt Q8BX22 870-940, G921D)
T3 sequence: T1 sequence with G52D
In short: as §1

| Sequence | binding signal (SALL4 ZFC4 WT (HT-SELEX)) | binding signal [1] | binding signal [2] |
| --- | --- | --- | --- |
| CCTCAC | 0.47 ± 0.0318 fold-change vs cycle 0 | 0.561 ± 0.0275 fold-change vs cycle 0 | 0.658 ± 0.0448 fold-change vs cycle 0 |
| AAGGTG | 0.806 ± 0.0296 fold-change vs cycle 0 | 0.944 ± 0.0313 fold-change vs cycle 0 | 0.95 ± 0.0211 fold-change vs cycle 0 |
| CTCGAA | 0.675 ± 0.0333 fold-change vs cycle 0 | 0.763 ± 0.0367 fold-change vs cycle 0 | 0.838 ± 0.0207 fold-change vs cycle 0 |
| CTAGTA | 1.34 ± 0.0412 fold-change vs cycle 0 | 1.54 ± 0.0865 fold-change vs cycle 0 | 1.39 ± 0.135 fold-change vs cycle 0 |
| GTAGAC | 0.684 ± 0.0405 fold-change vs cycle 0 | 0.821 ± 0.033 fold-change vs cycle 0 | 0.891 ± 0.0118 fold-change vs cycle 0 |
| ACCACA | 0.701 ± 0.0312 fold-change vs cycle 0 | 0.793 ± 0.0317 fold-change vs cycle 0 | 0.841 ± 0.0188 fold-change vs cycle 0 |
| CTATGC | 0.624 ± 0.0148 fold-change vs cycle 0 | 0.702 ± 0.0118 fold-change vs cycle 0 | 0.796 ± 0.0538 fold-change vs cycle 0 |
| CAACAA | 1.1 ± 0.0197 fold-change vs cycle 0 | 1.21 ± 0.0488 fold-change vs cycle 0 | 1.2 ± 0.0481 fold-change vs cycle 0 |
| TGCGAA | 0.447 ± 0.0325 fold-change vs cycle 0 | 0.488 ± 0.0122 fold-change vs cycle 0 | 0.618 ± 0.0628 fold-change vs cycle 0 |
| ACTAAG | 1.42 ± 0.0426 fold-change vs cycle 0 | 1.61 ± 0.0315 fold-change vs cycle 0 | 1.45 ± 0.0661 fold-change vs cycle 0 |
| GATTAA | 2.07 ± 0.127 fold-change vs cycle 0 | 1.99 ± 0.123 fold-change vs cycle 0 | 1.77 ± 0.188 fold-change vs cycle 0 |
| ATGTTC | 1.28 ± 0.0355 fold-change vs cycle 0 | 1.37 ± 0.0462 fold-change vs cycle 0 | 1.36 ± 0.0792 fold-change vs cycle 0 |
| AGGAGC | 0.374 ± 0.0206 fold-change vs cycle 0 | 0.46 ± 0.0185 fold-change vs cycle 0 | 0.595 ± 0.0548 fold-change vs cycle 0 |
| TCAACA | 1.19 ± 0.0385 fold-change vs cycle 0 | 1.35 ± 0.0647 fold-change vs cycle 0 | 1.3 ± 0.0976 fold-change vs cycle 0 |
| GCTTGA | 0.627 ± 0.00807 fold-change vs cycle 0 | 0.737 ± 0.0133 fold-change vs cycle 0 | 0.831 ± 0.0377 fold-change vs cycle 0 |
| CAGGGA | 0.492 ± 0.0092 fold-change vs cycle 0 | 0.57 ± 0.0327 fold-change vs cycle 0 | 0.629 ± 0.0495 fold-change vs cycle 0 |
| ATGTTA | 2.16 ± 0.126 fold-change vs cycle 0 | 2.08 ± 0.106 fold-change vs cycle 0 | 1.83 ± 0.212 fold-change vs cycle 0 |
| ATTGCC | 0.502 ± 0.0233 fold-change vs cycle 0 | 0.566 ± 0.0263 fold-change vs cycle 0 | 0.699 ± 0.0539 fold-change vs cycle 0 |
| CACATA | 1.22 ± 0.0607 fold-change vs cycle 0 | 1.28 ± 0.0534 fold-change vs cycle 0 | 1.25 ± 0.0582 fold-change vs cycle 0 |
| GTCTGA | 0.754 ± 0.0534 fold-change vs cycle 0 | 0.884 ± 0.0322 fold-change vs cycle 0 | 0.945 ± 0.0454 fold-change vs cycle 0 |
| AATCCG | 0.616 ± 0.0217 fold-change vs cycle 0 | 0.698 ± 0.0254 fold-change vs cycle 0 | 0.798 ± 0.0327 fold-change vs cycle 0 |

| Sequence | binding signal (SALL4 ZFC4 WT (HT-SELEX)) | binding signal [1] | binding signal [2] |
| --- | --- | --- | --- |
| GGTAGA | 0.746 ± 0.0282 fold-change vs cycle 0 | 0.849 ± 0.0219 fold-change vs cycle 0 | 0.892 ± 0.0246 fold-change vs cycle 0 |
| TAATTA | 4.1 ± 0.33 fold-change vs cycle 0 | 2.77 ± 0.208 fold-change vs cycle 0 | 2.33 ± 0.317 fold-change vs cycle 0 |
| AAAGGC | 0.475 ± 0.0422 fold-change vs cycle 0 | 0.571 ± 0.0175 fold-change vs cycle 0 | 0.688 ± 0.0599 fold-change vs cycle 0 |
| TTACAA | 2.01 ± 0.0785 fold-change vs cycle 0 | 2.03 ± 0.0849 fold-change vs cycle 0 | 1.81 ± 0.143 fold-change vs cycle 0 |
| ATTGGG | 0.725 ± 0.0369 fold-change vs cycle 0 | 0.818 ± 0.0162 fold-change vs cycle 0 | 0.856 ± 0.0353 fold-change vs cycle 0 |
| GAGAGC | 0.363 ± 0.00861 fold-change vs cycle 0 | 0.422 ± 0.0138 fold-change vs cycle 0 | 0.588 ± 0.0466 fold-change vs cycle 0 |
| CAGATG | 0.794 ± 0.0267 fold-change vs cycle 0 | 0.922 ± 0.0206 fold-change vs cycle 0 | 0.959 ± 0.0159 fold-change vs cycle 0 |
| CAGGTA | 0.825 ± 0.0117 fold-change vs cycle 0 | 0.927 ± 0.0176 fold-change vs cycle 0 | 0.973 ± 0.0448 fold-change vs cycle 0 |
| ATGTGA | 1.31 ± 0.0395 fold-change vs cycle 0 | 1.44 ± 0.0647 fold-change vs cycle 0 | 1.39 ± 0.0509 fold-change vs cycle 0 |
| GATAAA | 2.01 ± 0.0629 fold-change vs cycle 0 | 1.92 ± 0.127 fold-change vs cycle 0 | 1.69 ± 0.118 fold-change vs cycle 0 |
| ACACCA | 0.735 ± 0.0297 fold-change vs cycle 0 | 0.841 ± 0.0318 fold-change vs cycle 0 | 0.903 ± 0.0271 fold-change vs cycle 0 |
| TAATGA | 2.15 ± 0.16 fold-change vs cycle 0 | 2.16 ± 0.14 fold-change vs cycle 0 | 1.9 ± 0.22 fold-change vs cycle 0 |
| ATGGGA | 0.904 ± 0.0547 fold-change vs cycle 0 | 0.99 ± 0.053 fold-change vs cycle 0 | 0.966 ± 0.0349 fold-change vs cycle 0 |
| ATCTCA | 1.42 ± 0.0416 fold-change vs cycle 0 | 1.5 ± 0.0539 fold-change vs cycle 0 | 1.43 ± 0.0584 fold-change vs cycle 0 |
| AGTATG | 1.43 ± 0.0699 fold-change vs cycle 0 | 1.49 ± 0.072 fold-change vs cycle 0 | 1.38 ± 0.0928 fold-change vs cycle 0 |
| GACACC | 0.393 ± 0.0241 fold-change vs cycle 0 | 0.461 ± 0.0351 fold-change vs cycle 0 | 0.593 ± 0.067 fold-change vs cycle 0 |
| CCACCA | 0.417 ± 0.0318 fold-change vs cycle 0 | 0.471 ± 0.033 fold-change vs cycle 0 | 0.582 ± 0.0561 fold-change vs cycle 0 |
| CGTTTA | 1.06 ± 0.0285 fold-change vs cycle 0 | 1.15 ± 0.0184 fold-change vs cycle 0 | 1.12 ± 0.0221 fold-change vs cycle 0 |
| GCTGAC | 0.325 ± 0.00641 fold-change vs cycle 0 | 0.408 ± 0.0215 fold-change vs cycle 0 | 0.526 ± 0.0825 fold-change vs cycle 0 |
| TAAATA | 3.77 ± 0.207 fold-change vs cycle 0 | 2.47 ± 0.107 fold-change vs cycle 0 | 2.11 ± 0.184 fold-change vs cycle 0 |
| AATCAT | 2.57 ± 0.14 fold-change vs cycle 0 | 2.12 ± 0.0633 fold-change vs cycle 0 | 1.93 ± 0.164 fold-change vs cycle 0 |
